Screening data deposited in PubChem BioAssay by National Center for Advancing Translational Sciences (NCATS).
An excerpt weighted towards active compounds, which were near 7.8% of everything screened.
HCMV inh: blocks human cytomegalovirus replication; HFF cells, HCMV-luciferase reporter, 72 h; hits give low values; activity change, negative = inhibition, % at 57.5 µM; 410,000 compounds, 4.5% hits; in the data active = activity change below about -60%; inconclusive = no clear call, values can overlap the other calls; inactive = above about -39%
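Screen run at 2 compound doses on HFFs infected with reporter HCMV, MOI 1 PFU/cell. Luciferase activity from cell lysates at 72 h post infection gave inhibition relative to buffer-only and Salinomycin wells.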
VACV mCherry inh: inhibitors of vaccinia virus infection (mCherry reporter signal); 310,000 compounds, 0.63% hits; Vaccinia virus mCherry reporter infection, fluorescence; Potency, µM (doses to about 36.5 µM), actives largely listed as inhibitors; calls by dose curve; tested in A549 cells; note: nearly all actives have a fitted effect of over 35% in size
MARV entry inh: inhibitors of Marburg virus binding or cell entry | Marburg virus pseudotyped entry inhibition, cell reporter | AID 540276 | Potency, µM (highest dose often 37.8 µM), hits mostly inhibitors | 300,000 compounds, 1.8% hits; calls by dose curve; tested in HEK293 cells
VACV Venus inh: inhibitors of vaccinia virus (Venus reporter). Vaccinia virus Venus reporter expression, fluorescence. Potency, µM (doses to about 36.5 µM), usual class: inhibitors. 330,000 compounds, 0.46% hits. AID 720580; calls by dose curve; tested in A549 cells; note: nearly all actives have a fitted effect of over 30% in size
HCV inh: HCV inhibition. Huh7.5.1 HCVcc-Cre infection, luciferase reporter, 44 h. Potency, µM (doses to about 41.8 µM), actives largely listed as inhibitors. 340,000 compounds, 3.4% hits; active = well fitted inhibition curve with a large enough effect; inconclusive = small, poorly fitted or top-dose-only effect, or another doubt; inactive = no such curve, though single readings can be large or run the other way
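HCVcc-Cre virus at an moi near 0.5 was added right after compound to cells cultured 4 h from seeding (1,000 cells/well). Luciferase activity was determined 44 h later, 15 min after substrate addition at RT.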
Lassa entry inh: blocks Lassa virus binding to or entry into cells; 300,000 compounds, 1.2% hits; Potency, µM (highest dose often 37.9 µM), most hits filed as inhibitors; AID 540256; Lassa virus pseudotype entry inhibition, cell reporter; calls by dose curve; tested in HEK293 cells; note: nearly all actives have a fitted effect of over 50% in size
Hits are given with their value; 0 = inactive; ? = inconclusive; - = not tested or not shown; [ ] = dose if it differs, or a comment.

SMILES | HCMV inh | VACV mCherry inh | MARV entry inh | VACV Venus inh | HCV inh | Lassa entry inh
O=C(Nc1nc(-c2ccc(S(=O)(=O)N3CCCC3)cc2)cs1)c1cccs1 | -87.0 | - | ? | ? | ? | ?
COC(=O)c1ccc(NC(=O)c2nn(C)c3c2CS(=O)(=O)c2ccccc2-3)cc1 | 0 | 0 | - | 0 | - | 0
CC1(C)c2ssc(=S)c2-c2ccccc2N1C(=O)CSC1=NCCS1 | 0 | - | ? | - | ? | 0
CC(C)(C)c1cccc(/C=N\O)c1O | - | - | 0 | - | - | -
CC(CCC(=O)OC[C@H]1O[C@H](C#Cc2ccccc2)C=C[C@H]1Oc1ccc(C)cc1)=NOC[C@@H](O)COCc1ccco1 | - | - | 0 | - | - | -
Cc1nc2sccn2c1-c1csc(NCc2ccccc2)n1 | -72 | ? | ? | ? | 11µM | 0
O=C(Nc1nc2ccc(Cl)cc2s1)c1ccc(N2CCCCC2)c([N+](=O)[O-])c1 | -67 | 0 | ? | 0 | 0 | ?
Cc1ccc2oc(-c3ccc(NC(=O)COc4ccccc4)cc3O)nc2c1 | - | 0 | - | 0 | - | -
Cc1ccc(NC(=O)C2CC(=O)N(Cc3ccccc3)C2)cc1S(=O)(=O)N1CCCCCC1 (centres undefined) | -77 | ? | ? | ? | 8.9µM | ?
CCOc1ccc2oc(C(=O)OCC(=O)NCC3CCCO3)c(C)c2c1 (centres undefined) | 0 | 0 | 0 | 0 | ? | 11.2µM
COC(=O)[C@@H]1N2C(=O)[C@@H](NC(=O)C(C)Oc3ccccc3)[C@H]2SC1(C)C (some centres undefined) | - | 0 | - | 0 | - | -
COc1cc(C(=O)NC(=S)N(C)Cc2ccccc2)cc(OC)c1OC | 0 | ? | 0 | ? | 0 | 0
CN(CC(=O)NC1CCCCCCC1)S(=O)(=O)c1cccc2cccnc12 | -62 | 0 | - | 0 | 0 | -
O=C(O)COc1ccc(Br)cc1/C=N/O | 0 | - | 0 | 0 | 0 | 0
COc1ccc(-c2c(C#N)c(SCc3c(C)noc3C)nc3c2C(=O)CC(C)(C)C3)cc1 | 0 | 0 | 0 | 0 | 0 | 0
Cc1ccc(-c2cc(C(F)F)nc(NCc3cccnc3)n2)cc1 | 0 | 0 | ? | ? | 6.31µM | ?
CC1(C(=O)NCCc2c[nH]c3ccccc23)CCN1Cc1ccccc1OC(F)F (centres undefined) | -96.3 | ? | - | 0 | - | -
Cc1ccc(-c2nnc3ccc(SCC(=O)OCc4ccccc4)nn23)cc1 | - | 0 | - | 0 | - | -
COc1cc(C(=O)N/N=C(\C)Cc2ccccc2)cc(OC)c1OC | -91 | 0 | ? | 0 | ? | ?
CCOc1ncccc1C(=O)NCCc1ccc(S(N)(=O)=O)cc1 | -67.4 | 0 | 0 | 0 | 0 | 0
Cc1nc(N2CCN(c3ccccn3)CC2)c2c(C)c(C(=O)Nc3c(F)cc(F)cc3Br)sc2n1 | ? | - | - | - | 13µM | -
COc1ccc(OC)c(-n2c3c(cc(-c4nc(-c5ccc(Cl)cc5)cs4)c2=O)C(=O)CC(C)(C)C3)c1 | 0 | 0 | 0 | 0 | - | 0
O=C(NCc1ccc2c(c1)OCO2)c1nc(S(=O)(=O)Cc2ccccc2)ncc1Cl | -103.0 | 0 | ? | 0 | ? | ?
Cc1ccc(C(=O)CN2/C(=C(\O)c3ccccc3)C(=O)c3ccccc3S2(=O)=O)c(C)c1 | - | - | ? | - | ? | 18µM
COc1ccc(-c2nn(-c3ccccc3)cc2/C=N/n2cnnc2)cc1OC | 0 | - | 0 | 0 | ? | 0
SMILES | HCMV inh | VACV mCherry inh | MARV entry inh | VACV Venus inh | HCV inh | Lassa entry inh
CC(=O)OC[C@@H]1O[C@H](C/C=N\OC[C@@H](O)COCc2ccco2)C=C[C@@H]1OC(C)=O | - | - | 0 | - | - | -
CCN1CCN(CCCNC(=O)c2ccc3c(c2)N(Cc2ccc(C)cc2)CCS3)CC1 | - | - | - | - | 11µM | -
N=c1ccn(Cc2cccc(Cl)c2)cc1 | -71 | - | ? | ? | 2.5µM | ?
Cc1cccc(CCN2C(Nc3ccccc3)=NC[C@@H]2CC(C)C)c1 | ? | 0 | - | 0 | 2.8µM | -
COCCCNC(=O)C(=O)NCC(c1ccc2c(c1)OCO2)N1CCOCC1 (centres undefined) | -113 | 0 | - | 0 | - | 0
CCCCn1c(NC(=O)c2ccccc2Cl)c(C#N)c2nc3ccccc3nc21 | -60 | - | 21µM | - | 0 | 0
CC1CCCN(CCCNC(=O)c2ccc(NC(=O)C3=CSCCO3)cc2)C1 (centres undefined) | 0 | - | - | - | 0 | -
Cc1c(NC(=S)N/N=C/C=C/c2ccc([N+](=O)[O-])cc2)c(=O)n(-c2ccccc2)n1C | -103 | 0 | 0 | 0 | 0 | 0
CN(C)CCN(C(=O)c1ccc(S(=O)(=O)N(C)c2ccccc2)cc1)c1nc2cc3c(cc2s1)OCCO3 | 0 | 0 | 0 | 0 | 0 | 0
O=C(CCl)N(c1ccccc1)C1CCS(=O)(=O)C1 (centres undefined) | -103 | 10µM | ? | 11µM | 22µM | ?
O=C1c2ccccc2-c2n[nH]c(=O)c3ccc(N4CCCCC4)c1c23 | -61.6 | ? | 0 | ? | 11.2µM | 0
COC(=O)C(C(=O)OC)C(C(C)C)C(C(=O)OC)C(=O)OC | 0 | 0 | 0 | 0 | 0 | 0
O=C(c1ccc(-c2ccccc2)c(F)c1)C1CCCN(CCCn2cccn2)C1 (centres undefined) | 0 | - | - | - | ? | -
CCOc1ccc(Br)cc1/C=N/O | 0 | 0 | 0 | 0 | 8.9µM | 0
O=C1CCCC=C1C(O)CCOCc1ccccc1 (centres undefined) | - | - | 0 | - | - | -
CCc1nc(CN2CCCC(C(=O)c3ccc4c5c(cccc35)CC4)C2)c(C)[nH]1 (centres undefined) | ? | 0 | ? | 0 | 10µM | 0
O=C(NNc1c2ccccc2nc2ccccc12)c1ccc(O)cc1O | 0 | - | 0 | ? | ? | 0
Cc1ccnc(NC(=O)Nc2ccc(F)cc2)c1 | 0 | - | ? | 0 | 0 | 0
Cc1ccccc1Cn1c(CN2CCC(C(=O)NCc3cccnc3)CC2)cc2ccccc21 | 0 | 0 | - | 0 | - | 0
CC(C)C[C@H]1CN([C@@H](Cc2ccc(O)cc2)CN2CCC[C@H]2CN2C(=O)C(=O)NC[C@@H]2Cc2ccccc2)C(=O)C(=O)N1CC1CCCCC1 | 0 | 0 | - | 0 | - | -
COc1ccccc1NC(=O)N1CCN(c2cccc(C(F)(F)F)c2)CC1 | 0 | - | 0 | - | 11µM | 0
CC1=NN(c2ccccc2)C(=O)/C1=C\C=C1/N(C)c2ccccc2C1(C)C | 0 | 0 | 11µM | 0 | ? | ?
CCCCn1nc2cc(C(=O)NCc3ccc(C(F)(F)F)cc3C(F)(F)F)ccc2c1OCC | 0 | 0 | 0 | ? | ? | -
CN(CC(=O)Nc1c(Cl)cccc1Cl)C(=O)c1cc(-c2cccs2)nn1-c1ccccc1 | 0 | 0 | 0 | 0 | ? | ?
Cc1nn(C)cc1CNc1nc(C)c(-c2ccn(CC3COc4ccccc4O3)n2)s1 (centres undefined) | - | 0 | - | 0 | - | -
O=C(c1ccccc1)c1ccc(NCCCn2ccnc2)c([N+](=O)[O-])c1 | ? | 0 | ? | 0 | 35µM | ?
CCOC(=O)C1CCN(C(c2cccnc2)c2c(NC(=O)c3ccco3)sc(C)c2C)CC1 (centres undefined) | -97.3 | ? | ? | ? | 6.31µM | ?
O=C(NCc1ccccc1)C1=C[C@H](c2ccccc2)C[C@H](OCc2ccc(CO)cc2)O1 | -91 | 0 | - | 0 | 0 | -
Cc1cc(C)nc(NS(=O)(=O)c2ccc(NC(=S)NC(=O)C3CCCC3)cc2)n1 | 0 | ? | 0 | 10µM | 0 | 0
